Activity calls are given as the source filed them. Unless noted, how the calls were made is not given here.
Tests used:
[1] = anti-His antibody binders, primary screen, artefact control for SMM control protein annotation, biochemical, small-molecule microarray, 635 nm fluorescence (AID 1128); conditions: anti-His Alexa647 antibody binding, higher = more signal;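 further: score merges feature fluorescence with signal-to-noise for each printed compound spot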
[2] = test system: Human papillomavirus type 1a E7 protein (residues 1-88); assay: HPV1a E7 small-molecule binders, primary screen, biochemical, small-molecule microarray, residues 1-88, 635 nm (AID 1129); conditions: small-molecule microarray binding, fluorescence 635 nm; higher = more signal
[3] = biological target: Focal adhesion kinase 1 (Homo sapiens) (UniProt Q05397); assay: small-molecule microarray binders of FAK, primary screen, biochemical, 635/667 nm fluorescence, BSA, DTT (AID 1130); conditions: PTK2 binding, 635 nm fluorescence, higher = more signal;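 further: composite of spot emission at 667 nm and signal to noise over triplicate slides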
Sequence of Focal adhesion kinase 1 (Homo sapiens) (Q05397 whole entry, looked up): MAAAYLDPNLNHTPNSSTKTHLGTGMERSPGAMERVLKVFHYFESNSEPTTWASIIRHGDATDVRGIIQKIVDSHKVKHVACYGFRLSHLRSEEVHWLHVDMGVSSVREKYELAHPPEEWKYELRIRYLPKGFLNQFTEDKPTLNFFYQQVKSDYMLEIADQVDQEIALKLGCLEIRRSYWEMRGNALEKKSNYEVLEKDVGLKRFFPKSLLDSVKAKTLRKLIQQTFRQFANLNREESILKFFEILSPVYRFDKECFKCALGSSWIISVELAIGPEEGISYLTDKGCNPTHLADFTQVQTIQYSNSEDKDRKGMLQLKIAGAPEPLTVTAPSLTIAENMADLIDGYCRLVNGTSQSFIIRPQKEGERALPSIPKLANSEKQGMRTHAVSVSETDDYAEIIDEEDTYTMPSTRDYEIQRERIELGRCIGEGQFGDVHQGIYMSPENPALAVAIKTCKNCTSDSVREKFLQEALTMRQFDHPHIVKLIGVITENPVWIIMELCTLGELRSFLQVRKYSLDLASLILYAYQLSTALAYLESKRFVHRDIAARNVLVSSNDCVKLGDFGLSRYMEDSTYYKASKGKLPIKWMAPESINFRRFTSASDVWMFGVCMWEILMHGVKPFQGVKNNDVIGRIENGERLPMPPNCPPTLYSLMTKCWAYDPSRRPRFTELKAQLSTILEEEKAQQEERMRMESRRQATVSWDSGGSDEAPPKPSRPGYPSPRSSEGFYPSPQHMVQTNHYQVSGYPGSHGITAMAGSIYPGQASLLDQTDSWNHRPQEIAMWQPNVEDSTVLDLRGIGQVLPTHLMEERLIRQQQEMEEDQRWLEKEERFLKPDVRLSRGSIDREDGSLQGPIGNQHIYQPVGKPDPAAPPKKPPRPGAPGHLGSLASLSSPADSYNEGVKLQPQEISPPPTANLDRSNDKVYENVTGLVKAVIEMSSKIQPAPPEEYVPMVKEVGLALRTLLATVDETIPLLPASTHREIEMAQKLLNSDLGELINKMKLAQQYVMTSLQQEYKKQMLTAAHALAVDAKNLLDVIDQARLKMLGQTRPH

[4] = test system: Fibrinogen (Alexa647-labelled); assay: fibrinogen binders on compound microarrays, profiling panel, artefact control for SMM control-protein annotation, biochemical, small-molecule microarray, 635/667 nm fluorescence (AID 1131); conditions: fibrinogen-A647 binding fluorescence, higher = more signal;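 further: z-score merges 667 nm fluorescence with per-spot signal-to-noise over triplicate slides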
[5] = biological target: Follistatin (Homo sapiens) (UniProt P19883); assay: follistatin binders on small-molecule microarrays, primary screen, biochemical, small-molecule microarray, 635/667 nm fluorescence (AID 1132); conditions: FST binding, 635 nm fluorescence, higher = more signal
Sequence of Follistatin (Homo sapiens) (P19883 whole entry, looked up): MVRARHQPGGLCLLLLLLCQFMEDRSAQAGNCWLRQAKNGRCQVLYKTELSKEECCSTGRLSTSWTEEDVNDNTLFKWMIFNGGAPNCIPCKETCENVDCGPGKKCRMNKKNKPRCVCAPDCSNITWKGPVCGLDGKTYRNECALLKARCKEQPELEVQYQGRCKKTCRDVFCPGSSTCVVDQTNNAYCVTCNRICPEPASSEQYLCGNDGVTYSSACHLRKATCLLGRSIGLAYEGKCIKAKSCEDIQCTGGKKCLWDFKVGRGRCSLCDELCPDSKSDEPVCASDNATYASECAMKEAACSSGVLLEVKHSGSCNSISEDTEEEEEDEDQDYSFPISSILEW

[6] = biological target: Fibroblast growth factor 2 (Homo sapiens) (UniProt P09038); assay: FGF2 binders on small-molecule microarrays, primary screen, biochemical, small-molecule microarray, 635/667 nm fluorescence (AID 1133); conditions: small-molecule microarray binding, FGF2, fluorescence 635/667; higher = more signal
Sequence of Fibroblast growth factor 2 (Homo sapiens) (P09038 whole entry, looked up): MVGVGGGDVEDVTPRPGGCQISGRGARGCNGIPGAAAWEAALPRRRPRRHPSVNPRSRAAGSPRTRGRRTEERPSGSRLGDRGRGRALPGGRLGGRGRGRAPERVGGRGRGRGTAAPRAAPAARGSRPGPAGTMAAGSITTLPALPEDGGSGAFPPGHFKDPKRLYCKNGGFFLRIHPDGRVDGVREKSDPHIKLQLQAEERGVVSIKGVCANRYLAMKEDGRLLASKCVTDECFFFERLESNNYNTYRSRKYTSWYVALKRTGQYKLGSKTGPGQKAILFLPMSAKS

[7] = mitochondrial membrane potential change in A549 cells, profiling panel, cell-based, JC-1 fluorescence, basal, 24 h, 100 nL (AID 1138); conditions: higher = more signal;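 further: A549 lung adenocarcinoma cells under basal conditions with no added stimulus; test concentration not given here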
[8] = test system: Lefty1; assay: Lefty1 binders on small-molecule microarrays, primary screen, biochemical, small-molecule microarray, 635/667 nm fluorescence (AID 1139); conditions: small-molecule microarray binding, fluorescence 635/667; higher = more signal
[9] = test system: wheat germ agglutinin (Triticum aestivum), Alexa647-labelled; assay: wheat germ agglutinin binders on compound microarrays, profiling panel, artefact control for SMM control-protein annotation, biochemical, small-molecule microarray, 635/667 nm fluorescence (AID 1140); conditions: WGA-A647 binding, 635 nm fluorescence, higher = more signal;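 further: score merges 667 nm feature emission with signal to noise over triplicate slides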
[10] = biological target: Luciferin 4-monooxygenase (Photinus pyralis) (UniProt P08659); assay: firefly luciferase enzyme inhibitors, primary screen, biochemical, luminescence, purified enzyme, 2006 set (AID 1141); conditions: SteadyGlo luminescence, 30 min, higher = more signal, called active from +8 up or from −8 down;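 further: cell-free assay with purified firefly luciferase at 100 ng per well in PBS; test concentration not given here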
Sequence of Luciferin 4-monooxygenase (Photinus pyralis) (P08659 whole entry, looked up): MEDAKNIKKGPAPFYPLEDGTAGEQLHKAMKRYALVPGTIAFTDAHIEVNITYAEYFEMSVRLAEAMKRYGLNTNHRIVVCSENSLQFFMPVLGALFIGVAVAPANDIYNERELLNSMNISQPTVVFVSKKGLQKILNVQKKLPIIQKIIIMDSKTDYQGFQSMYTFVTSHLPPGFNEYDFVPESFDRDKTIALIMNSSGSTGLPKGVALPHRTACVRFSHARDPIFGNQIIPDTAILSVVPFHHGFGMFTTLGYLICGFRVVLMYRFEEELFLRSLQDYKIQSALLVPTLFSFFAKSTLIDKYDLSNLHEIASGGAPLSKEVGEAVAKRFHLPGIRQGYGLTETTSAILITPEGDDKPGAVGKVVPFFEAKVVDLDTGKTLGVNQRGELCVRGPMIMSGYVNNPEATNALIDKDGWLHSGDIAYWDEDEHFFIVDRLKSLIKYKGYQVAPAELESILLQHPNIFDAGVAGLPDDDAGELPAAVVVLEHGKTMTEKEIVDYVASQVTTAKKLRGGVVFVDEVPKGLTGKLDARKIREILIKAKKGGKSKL

[11] = test system: Wnt5a (protein binding on small-molecule microarray); assay: Wnt5a binders on small-molecule microarray, primary screen, biophysical, 635/667 nm fluorescence (AID 1142); conditions: 635 nm fluorescence, higher = more signal;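 further: fluorescence read at 667 nm with signal to noise per printed feature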
[12] = cell viability in Huh7 cells, primary screen, cytotoxicity control for HCV replication inhibitor project, CellTiter-Glo luminescence, basal, 48 h (AID 1143); conditions: Huh7 HCV replicon, higher = more signal, called active from +8 up or from −8 down;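 further: Huh7 hepatoma cells carrying a hepatitis C replication reporter with no stimulus; test concentration not given here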
[13] = P. aeruginosa biofilm formation inhibitors, primary screen, PAO1 strain, BacTiter-Glo luminescence, LB-PBS (AID 1144); conditions: 12 h, higher = more signal
[14] = CREB reporter modulators without forskolin, primary screen, cell-based, PC12, CRE-LacZ reporter, unstimulated (AID 1145); conditions: no forskolin, luminescence, 4.5 h, higher = more signal, called active from +8 up or from −8 down
[15] = CREB reporter modulators under forskolin, primary screen, cell-based, PC12, CRE-LacZ reporter, forskolin-stimulated (AID 1146); conditions: luminescence, 4.5 h, higher = more signal, called active from +8 up or from −8 down;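 further: PC12 cells with 6xCRE LacZ reporter stimulated by forskolin 10 µM; beta-galactosidase reporter signal reflecting CREB driven transcription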
[16] = biological target: Streptavidin (Streptomyces avidinii) (UniProt P22629); assay: streptavidin binders on small-molecule microarray, primary screen, artefact control for SMM compound annotation, biophysical, 635/667 nm fluorescence (AID 1147); conditions: streptavidin binding, higher = more signal;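 further: signal reflects streptavidin binding to arrayed compounds as a control protein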
Sequence of Streptavidin (Streptomyces avidinii) (P22629 whole entry, looked up): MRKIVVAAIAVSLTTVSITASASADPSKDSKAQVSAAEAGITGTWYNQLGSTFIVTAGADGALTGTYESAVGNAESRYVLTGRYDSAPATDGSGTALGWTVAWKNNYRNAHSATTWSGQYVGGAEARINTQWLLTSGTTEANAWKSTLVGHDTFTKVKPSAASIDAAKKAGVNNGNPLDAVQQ

[17] = small-molecule binders of probe aInhba, primary screen, biochemical, small-molecule microarray, 635/667 nm fluorescence (AID 1148); conditions: higher = more signal;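 further: score merges 667nm spot fluorescence with signal-to-noise for antibody binding to printed compounds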
[18] = biological target: Torsin-1A (Homo sapiens) (UniProt O14656); assay: torsin A binders from cell lysate, primary screen, small-molecule microarray, wild-type, 635/667 nm (AID 1149); conditions: COS7 hTOR1A-WT lysate, 635 nm fluorescence, higher = more signal
Sequence of Torsin-1A (Homo sapiens) (O14656 whole entry, looked up): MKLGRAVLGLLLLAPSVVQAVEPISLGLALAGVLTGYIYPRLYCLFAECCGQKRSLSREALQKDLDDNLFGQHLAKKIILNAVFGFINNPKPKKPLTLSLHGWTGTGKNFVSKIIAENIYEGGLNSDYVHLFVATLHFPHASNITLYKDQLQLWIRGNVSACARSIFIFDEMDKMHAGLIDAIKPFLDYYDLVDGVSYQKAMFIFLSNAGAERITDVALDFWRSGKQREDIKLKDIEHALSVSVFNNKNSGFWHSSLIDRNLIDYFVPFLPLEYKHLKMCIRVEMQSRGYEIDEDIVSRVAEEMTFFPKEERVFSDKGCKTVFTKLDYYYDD

[19] = biological target: Torsin-1A (Homo sapiens) (UniProt O14656); assay: small-molecule binders of mutant TOR1A in lysate, primary screen, cell lysate, small-molecule microarray, COS7 lysate, 635/667 nm fluorescence (AID 1150); conditions: COS7 hTOR1A mutant lysate, 635 nm fluorescence, higher = more signal;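 further: score pools 667 nm emission and signal to noise measuring lysate protein binding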
[20] = test system: Sonic hedgehog protein (Shh); assay: small-molecule binders of Shh protein, primary screen, biochemical, small-molecule microarray, 635/667 nm fluorescence (AID 1151); conditions: small-molecule microarray binding, 635 nm fluorescence; higher = more signal;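 further: Shh protein binding to compounds spotted on small-molecule microarray slides; score combines spot fluorescence intensity with signal-to-noise across triplicate slides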

| SMILES | composite z-score [1] | composite z-score [2] | composite z-score [3] | composite z-score [4] | composite z-score [5] | composite z-score [6] | z-score [7] | composite z-score [8] | composite z-score [9] | z-score [10] | composite z-score [11] | z-score [12] | z-score [13] | z-score [14] | z-score [15] | composite z-score [16] | composite z-score [17] | composite z-score [18] | composite z-score [19] | composite z-score [20] |
| --- | --- | --- | --- | --- | --- | --- | --- | --- | --- | --- | --- | --- | --- | --- | --- | --- | --- | --- | --- | --- |
| COCCOC(=O)N1C(=O)[C@@]2(c3cc(C#CC4=CCCCC4)ccc31)[C@H](c1ccccc1OCCO)N1[C@H](c3ccccc3)[C@H](c3ccccc3)OC(=O)[C@H]1[C@@H]2C(=O)Nc1nc2ccccc2s1 | 1.16 | 0.96 | 0.96 | 0.868 | 1.19 | 0.731 | -2.14 | 1.09 | 0.754 | -2.08 (inactive) | 0.632 | -2.06 (inactive) | 0.305 (inactive) | -0.0526 (inactive) | 0.687 (inactive) | 0.827 | 0.0497 | 0.881 | 0.344 | 1.27 |
| Cn1cccc1C(O)C1C=CC2C(=O)NC(=O)C2N1Nc1ccc(Cl)cc1Cl (stereo not given) | 1.43 | 1.24 | 1.42 | 1.02 | 1.28 | 0.0937 | -0.13 | -0.207 | 1.15 | -1.4 (inactive) | 0.0792 | -0.316 (inactive) | -0.668 (inactive) | 0.812 (inactive) | 2.09 (inactive) | 1.37 | 0.374 | 0.887 | 1.05 | -0.269 |
| CCCC[C@@H](O)C1=C(COc2ccccc2)C[C@H]2C(=O)N(C)C(=O)[C@H]2[C@H]1CO | 0.0713 | -0.231 | 0.713 | -0.247 | 0.129 | -0.16 | 0.708 | 0.0695 | -0.488 | -0.475 (inactive) | -0.339 | -1.22 (inactive) | -1.24 (inactive) | 2.49 (inactive) | -0.94 (inactive) | -0.803 | -0.102 | -0.631 | 0.596 | 0.406 |
| COc1ccc([Si](C)(C)[C@H]2[C@H](CC(=O)N(CCO)Cc3ccccc3)O[C@@]3(C(=O)N(Cc4cccc(N5CCOC5=O)c4)c4ccccc43)[C@@H]2C)cc1 | 1.65 | 0.922 | 0.647 | 0.206 | 1.06 | 0.494 | -0.791 | 0.857 | 0.321 | 0.271 (inactive) | -0.031 | -4.86 (inactive) | -0.388 (inactive) | 1.27 (inactive) | -0.863 (inactive) | 0.0212 | -0.0523 | 0.898 | 0.931 | 1.22 |
| [N-]=[N+]=NCc1ccccc1C[C@@]1(C(=O)NCc2ccccc2)N=C(c2ccc(OCCCO)cc2)O[C@@H]1c1ccccc1N=[N+]=[N-] | 1.64 | 1.18 | 0.0861 | 0.948 | 0.557 | -0.58 | 1.12 | -0.324 | 1.15 | -6.99 (inactive) | 0.122 | -3.96 (inactive) | 0.0507 (inactive) | 1.05 (inactive) | -0.639 (inactive) | 1.2 | -0.003 | 0.0959 | 0.461 | -1.08 |
| CC(C)(C)OC(=O)CC[C@]1(C(=O)NCc2ccccc2)N=C(c2ccc(OCCCO)cc2)O[C@H]1c1ccccc1CN=[N+]=[N-] | 2 | 1.23 | -0.221 | 0.985 | 1.48 | 1.75 | 2.45 | 1.33 | 0.571 | -2.11 (inactive) | 1.3 | -3.05 (inactive) | -0.368 (inactive) | 0.344 (inactive) | -0.156 (inactive) | 1.2 | 0.138 | 0.245 | 0.895 | 1.36 |
| C=C(/C(=C/C[C@@H](OC(C)=O)c1cccc(OCCO)c1)c1cc(C(=O)OC)ccc1OC)C(C)C | -0.422 | 0.238 | 0.543 | -0.75 | 1.12 | 1.39 | 0.834 | 1.16 | 0.743 | 0.0406 (inactive) | 0.148 | -1.38 (inactive) | -0.251 (inactive) | 3.49 (inactive) | 0.32 (inactive) | -0.19 | -0.152 | 0.875 | 1.36 | 1.73 |
| O=C1OCC=C[C@H]2OC34C=CCN(Cc5ccccc5)C(=O)[C@H]3N(CCCCCCO)C(=O)[C@@H]4[C@@H]12 (stereo not given in full) | 1.29 | -0.0134 | 0.879 | -1.25 | -0.562 | -0.292 | 0.0814 | -0.128 | 0.206 | -3.54 (inactive) | -0.495 | -0.203 (inactive) | -0.955 (inactive) | -1.18 (inactive) | -0.185 (inactive) | -0.447 | -0.238 | 1.6 | 1.29 | -0.289 |
| Cc1ccc(S[C@]2(C(=O)NCC(F)(F)F)CC(=O)N(C3CCCCC3)[C@@H]2c2ccc(CO)cc2I)cc1 | 0.21 | 1.21 | 0.543 | 0.774 | 0.969 | 0.621 | 2.17 | 0.465 | 0.395 | -0.691 (inactive) | -0.0208 | -1.76 (inactive) | 1.13 (inactive) | 0.622 (inactive) | 0.343 (inactive) | 0.864 | 0.0074 | -0.357 | 1.19 | 0.834 |
| O=C1O[C@H](c2ccccc2)[C@H](c2ccccc2)N2[C@H]1[C@@H](C(=O)Nc1nc3ccccc3s1)[C@]1(C(=O)Nc3ccccc31)[C@H]2c1ccc(OCCO)cc1 | 1.55 | 1.19 | 0.522 | 1.01 | 1.45 | 1.18 | -2.15 | 1.2 | -0.0258 | -4.2 (inactive) | 0.433 | -2.91 (inactive) | -0.538 (inactive) | -0.0515 (inactive) | -0.124 (inactive) | 0.534 | -0.113 | 0.927 | 1.2 | 1.5 |
